The inhibition is the change of the read-out against control, counted positive when it falls.

The campaign covered roughly 220,000 compounds. About 2,000 (0.91%) were called active. Not shown: some 2% with an inconclusive outcome. The list is a sample of the results. Results with a measured potency or affinity are listed apart. Values without a mark were called inactive. Cut-off read from the data, not from the text of the source: inconclusive = inhibition above about 80% without an active follow-up result; inactive = below that; test concentration not stated here.

The nature of the experiment: M. tuberculosis H37Rv growth inhibitors, H37Rv strain (AID 1626).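 Note: bacteria incubated seven days before Alamar blue readout; 0% = bacteria only wells and 100% = bacteria with antibiotic wells.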 To be noted: active compounds read high, concentration not given here.
Consider `CCOc1ccc(-c2cnc(N)n2C)cc1`, for which the inhibition is 5.53%. With `Cc1ccc(CSCCNC(=O)CN(c2cccc([N+](=O)[O-])c2)S(C)(=O)=O)cc1` the figure was 0.16%.

Turning to `Cc1noc(C)c1COC(=O)C1(c2cccc(F)c2)CCCC1`, the inhibition is 5.81%. With `CCOC(=O)CC(=O)CSc1ncnc2c1nnn2-c1ccc(OC)cc1` the figure was 0.52%; with `COC(=O)c1cccc(COC(=O)c2cccnc2SC)c1`, 5.06%; with `Cc1nn(C)c2ncc(C(N)=O)c(Oc3ccc(Cl)cc3)c12`, -11.3%. With `Cc1nc(-c2ccc(Cl)cc2)sc1C1(C)CC(c2cccc([N+](=O)[O-])c2)=NO1` (stereo not drawn) the figure was -8.66%; with `Cc1ccccc1CN(c1ccc(C(=O)NCc2cccnc2)cc1)S(C)(=O)=O`, -13.5%. With `Cc1ccc(SCC(=O)Nc2ccc(S(=O)(=O)Nc3nccs3)cc2)cc1` the figure was 13.6%. Take `c1ccc(-c2cn(-c3ccccc3)c3ncnc(NCCCN4CCOCC4)c23)cc1`: the inhibition is 1.78%.

On to `Fc1ccc(-n2cc(-c3ccccc3)c3c(NN4CCOCC4)ncnc32)cc1`, for which the inhibition is -8.02%.

On to `CCN=C(N/N=C/c1ccc([N+](=O)[O-])cc1)SC`, for which the inhibition is -6.2%. With `O=C(CNc1ccccc1C(=O)O)c1ccccc1` the figure was -10.8%; with `Cc1ccc(NC(=O)C/C(N)=N/O)cc1C`, 72.6%. Regarding `Cc1ccc(S(=O)(=O)N(C)Cc2ccc(C(=O)NN=C3C4CC5CC(C4)CC3C5)cc2)cc1`, the inhibition was -4.86%. For `Nc1cc(N)cc(-c2nc3ccccc3o2)c1` the value was 53%; for `Nc1nc(-c2cc3ccccc3o2)cs1`, 3.5%; for `CNc1ccccc1C(C)(C)c1cc(-c2cccc(OC)c2)no1`, 3.34%. With `Cn1/c(=N\NC(=O)C2CCCCC2)sc2ccccc21` the figure was 4.34%; with `CCOC(=O)c1c(C)n(C)c2ccc(OCC(N)=O)cc12`, 0.2%; with `CCOC(=O)c1c(C)n(C)c2ccc(OC(C)=O)cc12`, -1.73%. On to `Cc1nn(C)c(C(=O)N/N=C/c2ccccc2)c1[N+](=O)[O-]`, for which the inhibition was -7.25%.

Consider `COc1ccc(-n2c(SC3CCOC3=O)nc3ccccc3c2=O)cc1Cl` (stereo not drawn), for which the inhibition is 5.75%. For `CN1CCN(c2ccc(NC(=O)COc3ccccc3Cl)cc2)CC1` the value was 6.62%. As to `COc1cccc(C(C(=O)NC2CCCC2)N(Cc2ccccc2OC)C(=O)c2ccco2)c1` (stereo not drawn), the inhibition was 2.53%. With `COc1ccc(Nc2oc(COc3ccc(OC)cc3)nc2C#N)cc1`, the inhibition was -0.92%. For `COc1ccccc1/C=C/C(=O)NCc1ccccn1` the value was -4.28%.

On to `CN(C(=O)Oc1cccc2cccnc12)c1ccccc1`, for which the inhibition is 1.95%. `Cc1ccc2cccc(OC(=O)/C=C\c3ccccc3)c2n1`: the inhibition was -1.17%. With `COc1ccccc1/C=C/C(C)=O` the figure was -0.82%; with `CCCNS(=O)(=O)c1ccc(NC(=O)Cc2cccs2)cc1`, 5.56%; with `C/C=C/c1ccc(OCCCCOc2ccccc2C(C)=O)c(OC)c1`, 6.35%.

Turning to `Brc1cccc(OCCOCCn2ccnc2)c1`, the inhibition is 4.09%.

On to `O=C(NCCN1CCc2ccccc2C1)C1CCN(S(=O)(=O)N2CCC3(CC2)OCCO3)CC1`, for which the inhibition was -3%. For `O=C(NCc1ccco1)c1ccccc1-c1ccccc1` the value was -5.77%; for `O=C(NCc1ccco1)c1ccccc1Br`, -5.82%; for `O=c1ccnc(SCc2ccccc2Cl)[nH]1`, 3.49%. As to `CN(C)c1ccccc1C(=O)N1CCCC(C(=O)c2ccc3ccccc3c2)C1` (stereo not drawn), the inhibition was -4.94%. With `CCn1nc(C)cc1C(=O)N1CCCC(C(=O)c2ccc3ccccc3c2)C1` (stereo not drawn) the figure was 5.72%; with `CCc1cccc2c1NC(=O)[C@]21[C@@H]2C(=O)N(Cc3ccccc3)C(=O)[C@@H]2[C@@H]2CCCN21`, -9.59%; with `CCc1ccc2c(c1)[C@]1(C(=O)N2)[C@@H]2C(=O)N(Cc3ccccc3)C(=O)[C@@H]2[C@@H]2CCCN21`, 3.94%. For `CC(C)c1cc(C(=O)N2CCCC(C(=O)c3ccc4ccccc4c3)C2)on1` (stereo not drawn) the value was 5.22%; for `Cc1cccc2c1NC(=O)C21N2CCCC2C(C(=O)c2ccc3ccccc3c2)C12C(=O)Nc1ccccc12` (stereo not drawn), 21.8%; for `Nc1nc(N2CCN(C(=O)c3ccco3)CC2)nc2ccc(Br)cc12`, 10.2%. For `Nc1c(Cl)ncnc1N1CCCC1` the value was -5.84%; for `CCCCOCCCNS(=O)(=O)c1ccccc1`, -3.58%; for `Cc1cc(Nc2cccc([N+](=O)[O-])c2)c2cccc(C)c2n1`, -6.77%. `Cc1ccccc1C(=O)NNC1CC(=O)N(c2ccc3c(c2)OCCO3)C1=O` (stereo not drawn): the inhibition is -10.4%. For `O=C(COC(=O)c1ccc(O)cc1)Nc1cc(C(F)(F)F)ccc1Cl` the value was 0.39%; for `CCS(=O)(=O)CCSc1nc2ccccc2o1`, 3.19%; for `c1ccc2oc(CCc3nc4ccccc4o3)nc2c1`, 0.98%. With `CCC(=O)c1ccc(OCCn2cnc3ccccc32)cc1` the figure was 9.27%. For `COc1ccc(NC(=O)c2ccco2)c(OC)c1` the value was -9.54%; for `COc1cc(NC(=O)c2ccco2)c(OC)cc1NC(=O)c1cc(OC)c(OC)c(OC)c1`, 3.83%; for `Cc1ccc(-c2nnn(CC(=O)N(CC(=O)NC3CCCCC3)c3ccc(F)c(Cl)c3)n2)o1`, 1.56%. Consider `O=C(Nc1ccccc1)N(Cc1ccc2c(c1)OCO2)Cc1nc2ccccc2c(=O)[nH]1`, for which the inhibition is 9.11%. Take `CCOC(=O)C1(CCc2ccccc2)CCN(Cc2ccc(O)cc2)CC1`: the inhibition is 1.73%. With `CCOC(=O)C1(CCc2ccccc2)CCN(Cc2nccn2CC)CC1` the figure was 4.84%; with `Cn1cnnc1SCNC(=O)C(F)(F)F`, -14.5%. On to `Cc1oc2cc(OC(C)C(=O)O)ccc2c(=O)c1Oc1ccccc1` (stereo not drawn), for which the inhibition was -9.62%. For `COc1ccccc1-c1coc2cc(OC(=O)/C=C/c3ccccc3)ccc2c1=O` the value was 12.4%. With `COc1ccccc1-c1coc2cc(OC(=O)N3CCOCC3)ccc2c1=O` the figure was 0.83%. For `CCN(CC)C(=O)Oc1ccc2c(=O)c(-c3ccccc3)coc2c1` the value was 8.19%. Take `CCOC(=O)c1oc2cc(OCC(N)=O)ccc2c(=O)c1-c1ccc(OC)c(OC)c1`: the inhibition was -2.49%. As for `Cc1oc2cc(OCC(=O)O)ccc2c(=O)c1Oc1ccccc1`, the inhibition was -10.7%. Consider `CCOC(=O)c1oc2cc(OC(C)=O)ccc2c(=O)c1-c1ccc(OC)c(OC)c1`, for which the inhibition was -4.14%. As to `CC(=O)Oc1ccc2c(=O)c(-c3ccccc3)coc2c1`, the inhibition was 71.2%. With `CCOC(=O)N1CCC(NC(=O)C2CCN(S(=O)(=O)c3ccc4c(c3)oc(=O)n4C)CC2)CC1` the figure was -3.61%; with `Cc1ccc(OCCNC(=O)c2cc(C(=O)NCCOc3ccc(C)cc3)cc([N+](=O)[O-])c2)cc1`, 1.97%. With `O=C1c2cc3ccccc3c(-c3ccccc3)c2C(=O)N1c1ccccn1` the figure was 11.2%; with `O=C(C1CCC(N2C(=O)C3CC=CCC3C2=O)CC1)N1CCCCC1` (stereo not drawn), 0.53%; with `CCOc1ccccc1Oc1coc2cc(OCC(=O)O)ccc2c1=O`, 1.18%. On to `N#Cc1c2ccc(OCC(N)=O)cc2n2ccccc12`, for which the inhibition is 5.54%.

As for `COc1ccccc1-c1coc2cc(OCC(=O)OCc3ccccc3)ccc2c1=O`, the inhibition was 8.31%. With `COc1ccc2c(C#N)c3ccccn3c2c1` the figure was 8.95%; with `CS(=O)(=O)Nc1ccccc1NS(C)(=O)=O`, 2.07%; with `Cc1nnc(SCC(=O)NCc2ccc(Cl)cc2)[nH]c1=O`, -5.88%. For `CC(=O)c1cccc(NC(=O)CC2S/C(=N/N=C/c3ccccc3)NC2=O)c1` (stereo not drawn) the value was 5.53%; for `O=C(CC(=O)c1ccccc1O)c1ccc(F)cc1`, -0.45%; for `Cc1ccc(C(=O)CC(=O)c2cccc(F)c2)c(O)c1`, 21%. With `N=C1C(c2ccccc2)=C(O)CN1c1cccc(S(=O)(=O)Nc2cccc(C(F)(F)F)c2)c1` the figure was 71.6%.

Take `CCc1ccc(NC(=O)C(C)OC(=O)C2CCC(=O)N2)cc1` (stereo not drawn): the inhibition was -4.48%. In the case of `Cc1ccccc1NC(=S)NCCc1ccccn1`, the inhibition was 1.47%. For `Cc1cc(C)cc(N(CC(=O)NCC2CCCO2)C(=O)CN2C(=O)COc3ccccc32)c1` (stereo not drawn) the value was -1.08%; for `COc1ccc(OCCOc2ccc(C)nc2[N+](=O)[O-])cc1`, 9.48%. As for `CCC(CO)NCc1ccc(Br)cc1` (stereo not drawn), the inhibition is 2.11%. With `CCC(CO)NCC#Cc1ccccc1` (stereo not drawn) the figure was -0.71%. `CCN1CCN(C(c2cc3cccc(C)c3[nH]c2=O)c2nnnn2Cc2ccccc2)CC1` (stereo not drawn): the inhibition is -2.17%. Turning to `O=[N+]([O-])C(=C1Nc2ccccc2N1)C(Cl)=C(Cl)Cl`, the inhibition was 0.64%.

For the molecule `CCOC(=O)COc1cc([N+](=O)[O-])cc2cccnc12`, the inhibition is 3.26%.

For the molecule `COC(=O)c1ccc(COc2cc([N+](=O)[O-])cc3cccnc23)cc1`, the inhibition was -7.07%. As for `O=[N+]([O-])c1ccc(O)c2ncccc12`, the inhibition is 79%. With `Clc1cc2cccnc2c2ccccc12` the figure was -3.53%; with `O=[N+]([O-])c1cc(Cl)c2cccnc2c1O`, 3.31%. Consider `Cc1ccc([N+](=O)[O-])c2cccnc12`, for which the inhibition is -9.13%. With `Oc1c(I)cc(I)c2cccnc12` the figure was 76.2%; with `O=[N+]([O-])c1cc(F)c2cccnc2c1O`, -0.05%; with `CCOc1ccccc1CN1C(=O)c2ccccc2C1C(=O)NCC1CCCO1` (stereo not drawn), 1.98%.

These data come from PubChem BioAssay AID1626 (SRMLSC, 2009).
